# Source: PubChem (National Center for Advancing Translational Sciences (NCATS))
# Sampled rows, rich in hits. Any-hit rate of the full collection: about 19%.
# KB-V1 MDR tox: KB-V1 MDR subline cytotoxicity. KB-V1 MDR cells viability, CellTiter-Glo, 72 h. Potency, µM (doses to about 46.1 µM), most hits filed as cytotoxic. 3.4% of 400,000 active. AID 1347076; also: nearly all actives have a fitted effect of over 60% in size
#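 Cytotoxicity toward P-gp-expressing KB-V1 cells was determined as loss of CellTiter-Glo luminescence after 72 h at 37 degrees C. Compounds were tested in quantitative HTS format across a concentration range, with curves fitted to normalized data.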
# KB-3-1 cytotox: KB-3-1 parental cell cytotoxicity; KB-3-1 viability, CellTiter-Glo ATP luminescence, 72 h; Potency, µM (series often up to 46.1 µM), most hits filed as cytotoxic; 1.4% of 400,000 active; AID 1347075; also: nearly all actives have a fitted effect of over 60% in size
#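 Parental KB-3-1 viability, qHTS format: 72 h compound exposure, 37 °C; CellTiter-Glo; media-only wells and DMSO plates as controls; concentration-effect fits on corrected data.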
# HT1080 IDH1KD tx: toxicity to HT-1080 IDH1 knockdown cells (counter line) | HT-1080 IDH1 knockdown viability, ATP luminescence, 48 h | Potency, µM (doses to about 46.1 µM), without a hit: top-dose activity, negative = toxicity, hits mostly cytotoxic | 2% of 360,000 active;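 also: 0% = DMSO wells and -100% = cell-free medium wells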
#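 HT-1080-IDH1KD cells (IDH1 knocked down), 750/well in RPMI with 5% FBS, treated with compound 48 h at 37 degrees C. Viability by CellTiter-Glo luminescence, normalised to DMSO and no-cell wells; concentration-response curves classed.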
# DT40 TDP1 no CPT: qHTS for Inhibitors of human tyrosyl-DNA phosphodiesterase 1 (TDP1): qHTS in cells in absence of CPT; DT40 Tdp1-/- hTDP1 cells, no CPT, ATP luminescence, 48 h; Potency, µM (top dose mostly 46.2 µM), inactives show at the highest dose activity change, negative = growth inhibition, most hits filed as inhibitors; AID 686978, 2013; 15% of 420,000 active; also: nearly all actives have a fitted effect of over 55% in size
#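 A cellular qHTS used chicken DT40 cells lacking endogenous Tdp1 but carrying stably transfected human TDP1. Compounds were applied without camptothecin, and cell growth kinetics were judged by ATP-dependent luminescence after ≥48 hr.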
# TDP1 cell CPT: DT40-hTDP1 cell growth loss with CPT; 12% of 420,000 active; Potency, µM (series often up to 46.2 µM), for inactives: top-dose activity change, negative = growth inhibition, usual class: inhibitors; chicken DT40 Tdp1-/-;hTDP1 cells + 20 nM CPT, ATP luminescence, 48 h; AID 686979; also: nearly all actives have a fitted effect of over 55% in size
#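 Cell growth measured by CellTiter-Glo luminescence after a minimum 48 h, 37 C compound exposure with 20 nM CPT in Tdp1-knockout DT40 cells stably expressing hTDP1, seeded 400/well; qHTS titration format.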
# HT1080-NT tox: kills 2HG-producing HT-1080-NT fibrosarcoma cells; AID 686970; 1.6% of 360,000 active; Potency, µM (titrated, usually from 46.1 µM), for the others: top-dose activity, negative = less viability, hits mostly cytotoxic; HT-1080-NT fibrosarcoma viability, CellTiter-Glo ATP luminescence, 48 h;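 also: NT is the 2HG producing partner of a matched IDH1 knockdown line; 0% = DMSO-treated cells and -100% = media-only wells without cells; nearly all actives have a fitted effect of over 55% in size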
#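 Fibrosarcoma NT cells, 750 per well in 5% FBS RPMI, were exposed to compound for 48 hours. Viability: CellTiter-Glo luminescence.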
# * hit, by the source's call; i = inactive; ? = inconclusive; nt = not tested or not shown; [ ] = remark or other dose. Calls follow the shape of the dose curve; as a rule, active = well fitted curve in the direction sought with a large enough effect; inconclusive = small, poorly fitted or top-dose-only effect, or another doubt; inactive = no such curve, though single readings can be large; an effect the other way counts as inactive or inconclusive. Unless noted, % is scaled to controls: 0 for no effect and ±100 for the full control effect; potency is read from the fitted curve at half-maximal effect.
SMILES,KB-V1 MDR tox,KB-3-1 cytotox,HT1080 IDH1KD tx,DT40 TDP1 no CPT,TDP1 cell CPT,HT1080-NT tox
COc1ccc(CNc2nc(NCc3ccc(OC)cc3)n(C(C)=O)n2)cc1,i,i,2.0%,-0.8%,-11.0%,4.3%
Cc1ccc2c(=O)cc(C(=O)Nc3ccc(S(=O)(=O)N4CCCCC4C)cc3)oc2c1C (stereo unspecified),?,i,nt,-21.0%,-8.7%,nt
Cc1ccc2nc(-c3ccc(C#N)cc3)c(Cc3cccc(Cl)c3)n2c1,i,i,25.9µM*,18.4µM*,18.4µM*,?
COc1ccccc1/C=C/c1cnccn1,i,?,nt,?,-4.6%,nt
CCOc1ccc(NC(=O)Cn2c(=O)n(Cc3nc(-c4ccccc4)no3)c(=O)c3ccccc32)cc1,i,i,nt,?,-19.0%,nt
COP(=O)(OC)c1nc(-c2cccc3ccccc23)oc1NCc1ccccc1,11.6µM*,?,-0.3%,18.4µM*,16.4µM*,-14.4%
CCOC(=O)C1CCN(c2nc3ccccc3nc2C(C#N)C(=O)OC(C)C)CC1 (stereo unspecified),i,i,6.8%,11.6µM*,16.4µM*,5.5%
Cc1cc(C)nc(SCc2ccc(C(=O)N/N=C/c3ccncc3)cc2)n1,i,i,-9.5%,-22.8%,-20.5%,-5.4%
Cc1cccc(C(=O)NC(=S)Nc2ccc(S(=O)(=O)N3CCCCC3)cc2)c1,i,i,-6.4%,14.6µM*,18.4µM*,-5.0%
Cc1ccc2nc(C(C)(C)C)c(Cc3ccsc3)n2c1,?,i,?,18.4µM*,?,?
CCn1c(=O)c2cc(C(=O)NCCCN3CCN(c4ccc(F)cc4)CC3)sc2c2ccccc21,i,i,nt,6.51µM*,18.4µM*,nt
Brc1ccc2c(c1)CNc1c(ncnc1N1CCOCC1)O2,?,i,-23.7%,?,15.8µM*,-14.0%
Cc1[nH]c2ccc(C(C)C)cc2c1CC(=O)O,i,i,5.1%,-2.2%,1.6%,-6.5%
COC(=O)N1CCCCC1c1cc(C(=O)NCc2cccnc2)no1 (stereo unspecified),i,i,15.8%,-0.6%,-4.2%,4.3%
COc1ccccc1Cc1c(-c2ccco2)nc2cc(C)c(Br)c(C)n12,i,?,?,23.1µM*,?,?
COc1cc2[nH]c(=O)n(CCCC(=O)NCc3ccccc3)c(=O)c2cc1OC,i,i,nt,-9.3%,-11.4%,nt
COc1ccc(CNS(=O)(=O)c2ccc3c(c2)N(C(C)=O)CC(C)S3)cc1 (stereo unspecified),i,?,-14.4%,9.2µM*,?,-15.8%
CC(C)n1c(SCC(=O)N2CCCCC2)nc2c1c(=O)n(C)c(=O)n2C,i,i,-2.3%,-18.6%,-8.4%,-4.5%
COc1ccc(C(=O)N=c2sc3c(C)ccc(OC)c3n2C)cc1OC,18.4µM*,?,8.8%,5.8µM*,5.17µM*,9.2%
O[C@@H]1CO[C@H]2[C@@H]1OC[C@@H]2O,nt,nt,nt,-7.5%,8.0%,nt
Cc1ccc(-n2nc(CN3CCOCC3)c(-c3ccccc3)c2N)cc1Cl,i,i,14.4%,20.6µM*,29.1µM*,8.1%
Cc1ccc(S(=O)(=O)n2nc(-c3ccco3)nc2NCc2ccccc2Cl)cc1,i,i,nt,?,?,nt
C=CCOc1c(Br)cc(CNc2ccc(NC(=O)C(C)C)c(OC)c2)cc1OCC,i,i,-18.2%,16.4µM*,20.6µM*,-19.1%
COc1ccccc1CN1C[C@@H]2C[C@@H](C3=Cc4cccc(OC)c4OC3)N3CCC[C@@]23C1=O,i,i,-25.4%,?,?,-8.0%
CCc1ccc2nc(N(CCN(C)C)C(=O)/C=C/c3cccs3)sc2c1,?,?,?,?,?,-4.0%
SMILES,KB-V1 MDR tox,KB-3-1 cytotox,HT1080 IDH1KD tx,DT40 TDP1 no CPT,TDP1 cell CPT,HT1080-NT tox
CCCNC(=O)c1cc(C2CCCN(C(=O)c3ccc4ccccc4c3)C2)on1 (stereo unspecified),i,i,-1.1%,23.1µM*,18.4µM*,14.6%
COC(=O)C1=COC(C)C2CN3CCc4c([nH]c5cc(OC)c(OC)cc45)C3CC12 (stereo unspecified),i,i,4.6%,?,?,3.0%
CCc1cccc2c(C(=O)C(NC(C)CC)c3ccccc3)c[nH]c12 (stereo unspecified),i,i,?,23.1µM*,?,20.6µM*
CC1(C(=O)NS(=O)(=O)c2cccc(Cl)c2)CCN1C(=O)C1(c2ccccc2)CC1 (stereo unspecified),i,i,19.0%,-2.5%,-19.4%,9.1%
COc1ccc(Cl)cc1N/C(N)=N/c1nc(C)cc(C)n1,i,i,0.3%,-19.3%,-17.4%,28.8%
CCOc1ccc(CCNC(=O)c2ccc(C)c(-n3cnc4cccnc43)c2)cc1,i,i,nt,?,?,nt
COC(=O)[C@@]12CCCCN1[C@H](c1ccc(-c3ccc(OC)cc3)cc1)[C@H]1C(=O)N(C)C(=O)[C@H]12,?,i,3.9%,9.2µM*,11.6µM*,10.6%
CC(=O)Nc1cccc(C(=O)NCc2ccc3c(c2)CCN3C(=O)c2ccc(F)cc2)c1,i,i,nt,16.4µM*,20.6µM*,nt
Cc1c(N/N=C(\C#N)C(=O)c2ccc(Cl)cc2)c(=O)n(-c2ccccc2)n1C,i,3.26µM*,2.59µM*,3.66µM*,3.66µM*,?
Cn1c(=O)cc(SCC(=O)N2CCN(c3ccccc3)CC2)c2ccccc21,i,i,0.7%,?,16.4µM*,1.2%
Oc1ccc2c(c1)C1CCCC1(N1CCOCC1)O2 (stereo unspecified),i,i,4.2%,?,23.1µM*,13.9%
CSCCNC(=O)C1(C)CCN1C(=O)c1ccc(C(C)(C)C)cc1 (stereo unspecified),i,i,-15.4%,14.6µM*,18.4µM*,3.0%
CCS(=O)(=O)c1ncc(Cl)c(C(=O)N2CCN(c3ccc(OC)cc3)CC2)n1,nt,nt,nt,4.11µM*,?,nt
COc1ccccc1C1CN(CC(=O)NCC2OCCc3ccccc32)Cc2ccccc2O1 (stereo unspecified),nt,nt,nt,-15.1%,2.8%[9.04 µM],nt
Nc1ccc2nc(-c3cccnc3)[nH]c2c1,i,i,8.5%,-23.0%,-0.9%,9.1%
C=CC[C@H](CC(=O)NCCO)C(=O)N[C@H](COC(=O)[C@@H](CC=C)Cc1ccc(F)cc1)Cc1ccccc1,i,i,-1.6%,?,?,-4.1%
